Laboratory results as given in PubChem BioAssay AID720565 (National Center for Advancing Translational Sciences (NCATS), 2013).
“And” between values parts separate entries of the source, which are not always exact repeats. Equal entries are not always repeated. Records with an inconclusive call do not appear. The source made the active and inactive calls. The call rests on the fitted dose curve; in most records, active means well fitted activation curve with a large enough effect; inconclusive means small, poorly fitted or top-dose-only effect; inactive means no such curve, though single readings can be large or run the other way.
Potency means the concentration at half of the fitted maximal effect.

Assay: qHTS for small molecules that induce genotoxicity in ELG1 expressing cells: Confirmatory Assay for Cherry-picked Compounds; further: nearly all actives have a fitted effect of over 35% in size
Conditions: ELG1-luciferase reporter cells, luminescence, 16 h; series mostly up to 46.1 µM
Summary of the method: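 Activation readout: ONE-Glo luciferase signal from ELG1 reporter cells, 2,000 per well, after 16 hr compound incubation at 37 C. Increased ELG1-driven luminescence reflects genetic stress.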
In the case of `Cn1cccc1C(=O)Nc1ccc(N2CCOCC2)cc1`, the Potency is reported as 7.05 µM (active). For `O=C1CCCC(=NNC(=O)c2cc3ccccc3cc2O)C1`, the Potency was 15.8 µM (active). In the case of `COc1ccc(/C=C/c2ccc3ccccc3n2)c(OC)c1`, the Potency is reported as 0.25 µM (active). For `CNC(=O)c1cc(-c2cccs2)on1`, the Potency was “inactive”. In the case of `C[C@@H]1CC2[C@@H]3CCC4=CC(=O)C=C[C@]4(C)[C@@]3(F)[C@@H](O)C[C@]2(C)[C@@]1(O)C(=O)NCCCCCCOC[C@H]1O[C@@H](n2cnc3cc(Cl)c(Cl)cc32)[C@@H]2OC(C)(C)O[C@@H]21` (some centres not stated), the Potency is reported as 2.29 µM (active). For `CC(=O)c1cc(F)ccc1OCC(=O)Nc1ccc2c(c1)OCO2`, the Potency was 6.28 µM (active). In the case of `CN(C)c1ccc(C(=O)OCC(=O)c2ccc[nH]2)cc1`, the Potency is reported as 14.1 µM (active). With `C(=C\c1ccc2ccccc2n1)/c1ccc2ccccc2n1` the Potency was 0.792 µM (active). With `c1nc(CCO[C@H]2CCCCO2)cc2cc3c(cc12)OCO3` the Potency was 0.281 µM (active). With `CN(C)c1ccc(-c2cc3ccccc3c(=O)o2)cc1` the Potency was 0.445 µM (active). In the case of `C(=C\c1c[nH]c2ccccc12)/c1ccc2ccccc2n1`, the Potency is reported as 0.141 µM (active). For `Cc1ccc2nc(-c3ccc(C)c(NC(=O)COc4ccc(Br)cc4)c3)oc2c1`, the Potency was 2.5 µM (active). With `O=C(Nn1c(SCc2ccc([N+](=O)[O-])cc2)nc2ccccc2c1=O)c1ccc(F)cc1` the Potency was 5 µM (active). In the case of `CCn1c(C)cc(C(=O)COC(=O)c2cccnc2SC)c1C`, the Potency is reported as 9.96 µM (active). In the case of `CC(C)CN(C)c1ccc(/C=C2\C=Cc3ccccc32)cc1`, the Potency is reported as 14.1 µM (active). In the case of `Cc1cc2cc3c(cc2nc1SCC(=O)N1CCOCC1)OCO3`, the Potency is reported as “inactive”. In the case of `CC(=O)Oc1ccc(-c2nc(-c3ccccc3)no2)cc1`, the Potency is reported as 2.81 µM (active). In the case of `COc1ccccc1/C=C/c1nc2ccccc2o1`, the Potency is reported as 3.53 µM (active). For `O=c1c2ccccc2oc2c1oc1ccccc12`, the Potency was 14.1 µM (active). For `CC(=O)c1c(C)[nH]c(C(=O)Nc2cccc(S(=O)(=O)N3CCCC3)c2)c1C`, the Potency was 15.8 µM (active). With `CN(C)c1cccc(-c2ccnc(N3CCC(C(N)=O)CC3)n2)c1` the Potency was 0.5 µM (active). With `CC1CCC(NC(=O)CN2C(=O)NC(C)(C)C2=O)CC1` (configuration not stated) the Potency was “inactive”. With `COc1ccc(S(=O)(=O)Nc2cccc3cccnc23)c([N+](=O)[O-])c1` the Potency was “inactive”. For `COc1ccccc1NC(=O)CSc1nnc(-c2ccccc2)o1`, the Potency was 2.5 µM (active). With `CC(/C=C/C(=O)NO)=C\[C@@H](C)C(=O)c1ccc(N(C)C)cc1` the Potency was 0.629 µM (active). In the case of `c1ccc(-c2cc3cc4c(cc3cn2)OCO4)cc1`, the Potency is reported as 2.81 µM (active). With `COc1ccc2cc(C[C@@H]3CC[C@@H](CO)O3)ccc2c1` the Potency was 12.5 µM (active). With `Cc1cc(C(=O)COC(=O)C23CC4CC(CC(O)(C4)C2)C3)c(C)n1C` the Potency was 14.1 µM (active). In the case of `Cc1cc(C)c(C#N)c(SCC(=O)Nc2cc(C)on2)n1`, the Potency is reported as 4.99 µM (active). With `CN(C)N=Nc1ccc(/C=C2\C=Cc3ccccc32)cc1` the Potency was 3.97 µM (active). In the case of `O=C(NCc1cccs1)c1cc(-c2ccccc2)on1`, the Potency is reported as 11.5 µM (active) and 7.06 µM (active). In the case of `Cn1cccc1C(=O)OCC(=O)Nc1ccc2c(c1)OCCO2`, the Potency is reported as 0.706 µM (active). With `COc1cc(OC)cc(-c2cc3cc4c(cc3cn2)OCO4)c1` the Potency was 5.6 µM (active). With `Cc1ccc(NC(=O)c2ccc(OC(=O)c3ccco3)cc2)cc1` the Potency was 11.5 µM (active) and 14.1 µM (active). With `N#Cc1ccc(-c2ccc(-c3nc4ccccc4c(=O)[nH]3)o2)cc1` the Potency was “inactive”. With `Cc1ccc(OCC(=O)Nc2ccc(-c3nc4ncccc4o3)cc2)cc1` the Potency was 28.1 µM (active). In the case of `Cc1ccccc1-c1nnc(SCC(=O)Nc2cccnc2Cl)o1`, the Potency is reported as 3.15 µM (active).
